Measured values published in PubChem BioAssay (NCI).
About 83,000 compounds went through this panel and 20% of them were active in at least one assay; those are over-represented in the sample as a whole.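 48-hour exposure, single concentration, 96-well plates; percent growth endpoint where 0 means no net growth. Active: below 10.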 Unmarked numbers belong to inactive results. The source made the active and inactive calls.

What was measured:
Assay in all cases: NCI-60 one-dose screen, 48 h (100 = growth as untreated, 0 = no growth, -100 = all killed)
Details in all cases: 10 µM unless noted
T-47D breast = tested on: T-47D breast
BT-549 breast = tested on: BT-549 breast
MDA-MB-435 melanoma = tested on: MDA-MB-435 melanoma
SW-620 colon = tested on: SW-620 colon
MCF7 breast = tested on: MCF7 breast
HCT-116 colon = tested on: HCT-116 colon
HCC-2998 colon = tested on: HCC-2998 colon
KM12 colon = tested on: KM12 colon
MDA-MB-468 breast = tested on: MDA-MB-468 breast

| Structure (SMILES) | growth (T-47D breast) | growth (BT-549 breast) | growth (MDA-MB-435 melanoma) | growth (SW-620 colon) | growth (MCF7 breast) | growth (HCT-116 colon) | growth (HCC-2998 colon) | growth (KM12 colon) | growth (MDA-MB-468 breast) |
| --- | --- | --- | --- | --- | --- | --- | --- | --- | --- |
| O=C(CSc1nc2sc3c(c2c(=O)n1-c1ccc(Cl)cc1)CCCC3)N/N=C/C=C/c1ccccc1 | -24.5% (active) | -73.7% (active) | -50.1% (active) | -55.5% (active) | 12.6% | -13.5% (active) | 6.29% (active) | 39.9% | -81.6% (active) |
| COc1ccc(-c2nnc3c(/C=C/c4ccc(Br)cc4)nc4ccccc4n23)cc1 | 64.2% | 9.42% (active) | 28.9% | -10% (active) | 0% (active) | -53.8% (active) | 87.7% | 85.2% | 32.7% |
| COc1ccc(/C=C/c2nc3ccccc3c(=O)n2CC(=O)Nc2ccccc2)cc1 | -20.4% (active) | 98.5% | 85.2% | 61.6% | 54.9% | 21% | 80.2% | 66.9% | 55.7% |
| Cc1ccc(/C=C/C(=O)c2ccc(S(=O)(=O)NCCNc3nc(N(C)C)nc(N4CCOCC4)n3)cc2)cc1 | 69.6% | 97.3% | 74.8% | 29.1% | 7.32% (active) | -21.6% (active) | 114% | 21.1% | 67.3% |
| N#C/C(=C/c1ccc([N+](=O)[O-])cc1)c1nnc(NC(=O)c2ccc(-n3c(=O)[nH]c4ccccc4c3=O)cc2)s1 | 85.8% | 107% | 105% | 100% | 84.9% | 94.8% | 108% | 90.8% | 98.5% |
| FC(F)(F)c1cc2c(Cl)ncnc2n1CCN1CCOCC1 | 96.2% | 60.6% | 86.4% | 59.9% | 89% | 31.7% | -26.6% (active) | 96.4% | 40.1% |
| Cc1nc(Nc2ccccn2)sc1C1=NNC(c2ccccc2F)C1 (stereo not drawn) | 33.5% | 36.1% | -17.9% (active) | 32.1% | 20.1% | 34.3% | 95.7% | 23.4% | -13.7% (active) |
| C[C@@H](Nc1c(C#N)cnc2ccc(-c3cnc4[nH]ncc4c3)cc12)c1ccccc1 | 10.9% | -21.7% (active) | 22.4% | 40.2% | -27.9% (active) | 20.2% | 33.3% | 30% | -70.1% (active) |
| COc1ccc2[nH]c(O)c(N=NC(=O)c3ccc4nc(-c5ccc(Cl)cc5)[nH]c4c3)c2c1 | 13.5% | 34.5% | 81.2% | 82.6% | 24.5% | 51.4% | 64.6% | 78.6% | -48.3% (active) |
| CNS(=O)(=O)N1CCc2c(Br)c3c(c(OC)c2C1CCc1ccccc1)OCO3 (stereo not drawn) | 6.69% (active) | -68.8% (active) | -67.9% (active) | 8.53% (active) | -22.3% (active) | -16.8% (active) | -12.7% (active) | 2.02% (active) | -63.1% (active) |
| Cc1ccc2nc(COc3ccc(C(=O)NNC(=O)Nc4ccc(Cl)c(C(F)(F)F)c4)cc3)[nH]c2c1 | -24.8% (active) | -2.01% (active) | 8.76% (active) | 43.4% | 53.4% | 4.51% (active) | 70.1% | 24.9% | -56.9% (active) |
| COc1cc(CNC(=O)[C@]23CCC(C)(C)CC2C2=CCC4[C@@]5(C)CCC(OC(C)=O)C(C)(C)C5CC[C@@]4(C)[C@]2(C)CC3)ccc1OCc1cn(-c2ccc(Cl)cc2Cl)nn1 (stereo partly drawn) | 85.1% | 118% | 105% | 106% | 86.5% | 98.2% | 122% | 101% | 112% |
